Hits are enriched below; roughly 2.2% of the tested compounds scored in any of these assays.
ANO1 block: mouse TMEM16A channel inhibition, primary screen; Q8BHY3; HEK293 TMEM16A/YFP iodide influx fluorescence, ionomycin; normalized B-score (activity score, 25-100; higher = stronger inhibition) at 10 µM; hit rate 1.2% among 310,000;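 active = ratio plate-corrected score three or more library SD toward inhibition, starting fluorescence score within five deviations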;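 note: score derived from kinetic fluorescence span divided by baseline fluorescence per well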
GRK2 aptamer HTS: blocks RNA aptamer binding to human GRK2; bead flow cytometry, FAM-aptamer displacement from GRK2; P25098; inhibition of aptamer binding, % at 10 µM; hit rate 0.59% among 330,000;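 active = inhibition of aptamer binding above 40%, roughly 3 SD of noise, on plates passing a quality check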;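 note: median bead fluorescence of bound FAM aptamer so fluorescent compounds give negative values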
ANO1 activ: mouse TMEM16A channel activation, primary screen; Q8BHY3; HEK293 TMEM16A/YFP-H148Q/I152L, iodide quench fluorescence; stronger effect = lower value; B-score at 10 µM; hit rate 0.3% among 340,000;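 active = fluorescence-ratio B-score plate-corrected deviation score at least 3 library SD below zero, with starting fluorescence score within 5 deviations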;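 note: channel opened by trigger with iodide after compound preincubation; score built on the fluorescence ratio of max minus min over baseline; more negative score means more quench and so TMEM16A activation or potentiation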
NOD2-RIPK2 inh: blocks binding of human NOD2 to RIPK2. O43353. CHO BLA complementation NOD2-RIPK2, CCF4 ratio. inhibition, % at 4.98 µM. hit rate 0.38% among 360,000. AID 624267; in the data active = inhibition above about 21%
TLR4-MyD88 BLA: TLR4-MyD88 interaction inhibition in cells | O00206+Q99836 | HeLa CL3-4 TLR4/MyD88 BLA complementation, FRET ratio | inhibition, % at 8.4 µM | hit rate 0.18% among 200,000; in the data active = inhibition above about 25%
TLR9-MyD88 inh: blocks human TLR9 binding to MyD88 | inhibition, % at 4.98 µM | hit rate 0.21% among 340,000 | AID 504734 | Q9NR96+Q99836 | CHO BLA complementation TLR9-MyD88, CCF4 FRET ratio;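 active = inhibition above the mean over all tested compounds plus 3 SD, cut at about 21% in these data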
NOD2-RIPK2 conf: confirmation of human NOD2-RIPK2 interaction inhibitors; shares compounds with NOD2-RIPK2 inh; CHO cells, NOD2-RIPK2 BLA complementation, CCF4 FRET; inhibition, % at 4.98 µM; hit rate 70% among 1,200;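 active = mean inhibition across replicates above a set limit taken from the earlier primary screen, cut at about 21% in these data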
NOD2 BLA counter: NOD2-RIPK2 counterscreen BLA reporter activity | shares compounds with NOD2-RIPK2 inh | CHO BLA reporter, CCF4 FRET ratio | inhibition, % at 4.98 µM | hit rate 57% among 1,200;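 active = mean inhibition above the low-control mean inhibition plus three low-control SD, cut at about 11% in these data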
A number is an active result; - = inactive; . = no result shown.

SMILES | ANO1 block | GRK2 aptamer HTS | ANO1 activ | NOD2-RIPK2 inh | TLR4-MyD88 BLA | TLR9-MyD88 inh | NOD2-RIPK2 conf | NOD2 BLA counter
CC(C)C[C@H](NC(=O)c1nc[nH]c1C(=O)N1CCC(C)CC1)C(=O)OC(C)(C)C | - | - | - | - | . | - | . | .
CN(c1ccccc1)c1ccc(/C=C(\C#N)c2nnc3n2CCCCC3)cc1[N+](=O)[O-] | - | - | - | - | - | - | . | .
COc1ccc(NC(=O)C(c2ccc(OC)cc2)n2c(=O)c(-c3cc4ccccc4[nH]3)nc3ccccc32)cc1 (centres undefined) | . | . | . | 44 | . | . | 40 | 66
O=C1OCCN1CC(=O)N1CCc2c([nH]c3ccccc23)C1c1ccccn1 (centres undefined) | - | - | - | 22.1 | - | - | - | -
CN(C)c1ccc(/C=C/c2cccc[n+]2[O-])cc1 | - | - | - | 26 | . | . | - | -
Cc1ccc(S(=O)(=O)N2CCOCC2)cc1NC(=O)COC(=O)c1ccc2c(c1)OCCO2 | - | - | - | - | - | - | . | .
CC(C)S(=O)(=O)N1CCCC(C(=O)c2cccc(Cl)c2)C1 (centres undefined) | - | - | - | - | - | - | . | .
O=C(c1ccc([N+](=O)[O-])cc1)N1CCN(c2cccc3[nH]ccc23)CC1 | - | - | - | - | . | - | . | .
Cc1ccc(O)c(C2=Nc3ccccc3N=C(c3ccco3)C2)c1 | - | - | - | 23 | - | - | - | 46
CN(C)CCCn1c(SCC(=O)Nc2nc(-c3cccc(Br)c3)cs2)nc2ccccc2c1=O | - | - | - | - | . | - | . | .
CCOC(=O)c1c(CN2CCNCC2)nc2ccc(Cl)cc2c1-c1ccccc1 | . | . | - | 21 | . | - | - | -
COc1ccccc1N1C(=O)C2C(c3ccc(F)cc3)NN(C(=O)c3ccc(C)cc3)C2C1=O (centres undefined) | - | - | - | - | - | - | . | .
S=C(NCCCCN(Cc1ccc(Cl)cc1)c1ccc(Br)cn1)NCCCc1cnc[nH]1 | . | . | . | - | . | . | . | .
CCc1ccc(Nc2n[n+](-c3ccccc3)c(-c3ccc(N(CC)CC)cc3)s2)cc1 | - | - | - | 28.7 | . | - | 69.0 | 75.6
Cn1ccc2c(-c3ccc(C(=O)O)cc3)cc3c(c21)C1CCC3C1 (centres undefined) | . | . | . | - | . | . | . | .
C=C1[C@@H](OC(C)=O)C=C[C@@]2(C)C=CC(=O)[C@@](C)(OC(C)=O)[C@@H]2[C@@H](OC(C)=O)[C@]2(O)[C@@H](C)C(=O)O[C@H]2[C@H]1Cl | . | . | . | - | . | . | . | .
CCNC(=O)C1(C)CCN(C(=O)c2ccc(-c3ccccc3)cc2)C1 (centres undefined) | . | . | . | - | . | . | . | .
CC1C=CC(C)C(C(=O)c2ccccc2)C1C(=O)c1ccccc1 (centres undefined) | . | . | . | 29.6 | . | - | - | -
COc1ccc(NC(=O)C(c2ccc(C#N)cc2)n2c(=O)c(-c3cc4ccccc4[nH]3)nc3ccccc32)cc1 (centres undefined) | . | . | . | 56 | . | . | 54 | 72
Nc1nc2ncccn2c1-c1ccc(C(F)(F)F)cc1 | . | . | . | 25.4 | . | . | 27.7 | 34.5
COc1ccc(NC(=O)c2nc(S(=O)(=O)Cc3cccc(C)c3)ncc2Cl)c(OC)c1 | - | - | - | - | . | - | . | .
COCCCNc1c2c3c(cccc3[nH]c1=O)C(=O)c1ccccc1-2 | - | - | - | 32.3 | - | - | 37.4 | 41.1
Cc1nc2ccccn2c1C(=O)Nc1ccc(Cl)cc1 | - | - | - | - | - | - | . | .
CCCCn1nnnc1C(c1ccccc1OC(F)(F)F)N1CCN(C/C=C/c2ccccc2)CC1 (centres undefined) | . | . | . | - | . | . | . | .
O=[N+]([O-])c1ccc(-c2cnc(SC(c3ccccc3)c3ccccc3)[nH]2)cc1 | - | - | - | 44 | - | - | - | 26
COc1ccc2c(c1)C(C)=CC(C)(C)N2S(=O)(=O)c1ccc(NC(C)=O)cc1 | - | - | - | 26 | . | - | - | -
C=C1C(=O)[C@]23C[C@H]1CCC2[C@@]1(C)C(C[C@@H]3O)[C@](C)(C(=O)OC)CC[C@@H]1OC(C)=O (some centres undefined) | . | . | . | 93.1 | . | . | 92.7 | 21.7
CCC(C)Sc1cccc(-c2nc3cnccn3c2NC2CCCCC2)c1 (centres undefined) | . | - | - | 34.1 | . | 21.6 | 27.8 | 42.1
